Assay results from PubChem BioAssay.
The source made the active and inactive calls. No rule for the calls is given here.

These compounds were tested against Protein kinase 7 (PK7), Plasmodium falciparum 3D7 (PF3D7_0213400) (UniProt Q7YTF7) (assay: inhibition of Plasmodium PK7 catalytic activity – biochemical, TCAMS antimalarial set, Kinase-Glo luminescence (AID 1159587)). Conditions: recombinant PfPK7, Kinase-Glo ATP depletion luminescence.
Sequence of Protein kinase 7 (PK7), Plasmodium falciparum 3D7 (PF3D7_0213400) (Q7YTF7 1-343): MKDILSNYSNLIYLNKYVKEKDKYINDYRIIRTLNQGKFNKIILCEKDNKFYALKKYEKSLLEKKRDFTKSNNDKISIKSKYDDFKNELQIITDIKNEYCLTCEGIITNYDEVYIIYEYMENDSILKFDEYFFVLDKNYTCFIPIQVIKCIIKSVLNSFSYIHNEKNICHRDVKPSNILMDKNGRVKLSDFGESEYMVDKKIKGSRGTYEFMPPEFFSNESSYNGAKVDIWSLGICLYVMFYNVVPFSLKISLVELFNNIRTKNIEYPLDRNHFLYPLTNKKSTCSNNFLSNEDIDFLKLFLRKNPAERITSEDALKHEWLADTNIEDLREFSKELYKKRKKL

SMILES | outcome
O=C(Nc1ccc(-c2ccc(-c3nc4ccccc4[nH]3)cc2)cc1)Nc1ccc(Cl)c(Cl)c1 | inactive
O=C(Nc1cccc(Cl)c1)OC1CCCN2CCCCC12 (stereo not given) | inactive
CCC(C)C(COC(=O)c1cc(OC)c(OC)c(OC)c1)N(C)CCN(C)C(COC(=O)c1cc(OC)c(OC)c(OC)c1)C(C)CC (stereo not given) | inactive
COc1ccc(N2CCN(CCCCNCc3ccc(NC(=O)c4cc(Cl)cc(Cl)c4)cc3)CC2)c(OC)c1 | inactive
O=C(C=Cc1ccc(Cl)c(Cl)c1)NCCCCCN1CCC(CCCNC(=O)/C=C/c2ccccc2)CC1 | inactive
CCOc1ccc(CCCON2C(N)=NC(N)=NC2(C)C)cc1 | inactive
CNCc1ccc(CN(C)c2nc(N)c3cc(OC)c(OC)cc3n2)cc1 | inactive
COc1ccc2nccc([C@@H](O)CN3CCC(NCc4ccc5c(c4)NC(=O)C(C)S5)CC3)c2c1 (stereo not given in full) | inactive
N#Cc1ccc2nc(-c3cc(-c4cccc(F)c4)cnc3N)[nH]c2c1 | inactive
O=C(Nc1ccc(S(=O)(=O)N2CCCC2)cc1)c1cc(-c2cccnc2)nc2ccc(Cl)cc12 | inactive
Cn1nc2ccc3ccccc3c2nc1=N | inactive
CN(CCc1ccccn1)Cc1ccc(-c2ccc(-c3nc4ccccc4[nH]3)s2)cc1 | inactive
O=C(COc1ccccc1)NC1CCN(c2ccnc3cc(Cl)ccc23)C1 (stereo not given) | inactive
O=C(Cc1ccc(Cl)cc1)Nc1cc(Cl)ccc1Cn1cnc(N2CCNCC2)cc1=O | inactive
COc1ccccc1-c1nc2nc(N)nc(N)c2nc1-c1ccccc1OC | inactive
CCC(=O)c1ccc(-c2ccc(=O)n(CC(=O)N(CCN(CC)CC)Cc3ccc(-c4ccc(C(F)(F)F)cc4)cc3)n2)cc1 | inactive
CC(=O)Nc1ccc(C2NC(=O)NC(c3ccccc3)=C2c2nc3ccccc3s2)cc1 (stereo not given) | inactive
Cc1cccc2[nH]c(-c3ccc(-c4cccc(CNCCCNS(C)(=O)=O)c4)cc3)nc12 | inactive
Cc1cccc2[nH]c(-c3ccc(-c4ccc(CNCCNC(=O)c5ccnn5C)cc4)cc3)nc12 | inactive
COc1cc(NC(=O)N2CCOC(CCN3CCC(c4ccccc4)CC3)(c3ccc(Cl)c(Cl)c3)C2)cc(OC)c1OC (stereo not given) | inactive

SMILES | outcome
CN1CCN(Cc2ccc(-c3ccc4c(Nc5ccc(F)cc5Cl)ccnc4c3)o2)CC1 | inactive
CN1CCN(CCCN(Cc2ccc(-c3ccc(CNC4CCCC4)cc3)cc2)C(=O)CCC2CCCC2)CC1 | inactive
N#Cc1cccc(C(=O)Nc2ccc(-c3ccc(CN4CCCC4)cc3)cc2)c1 | inactive
C=CCc1cc(C2CCN(CCCCNC(=O)c3ccc(-c4ccc(C#N)cc4)cc3)CC2)c(OCC(N)=O)c2c1CCCC2 | inactive
CN(C)Cc1ccc(CN2CCN(CCOc3ccc(-c4ccc(Cl)cc4)cc3)CC2)o1 | inactive
COc1ccc2nccc([C@@H](O)CN3CCC(NCc4ccc5c(c4)NC(=O)CS5)CC3)c2c1 | inactive
O=C(c1ccc([N+](=O)[O-])o1)N1CCN(c2nc3c(F)cc(F)cc3s2)CC1 | inactive
CC1(C)C[C@@H]2C[C@@](C)(CN2C(=O)c2cc(C(C)(C)C)nn2Cc2ccccc2)C1 | inactive
CCCCCCCNCc1c(O)ccc2c(CNCCCCCCC)c(O)ccc12 | inactive
COc1cc2c(cc1OC)CN(CCCCNC(=O)c1ccc(NC(=O)c3cc(Cl)cc(Cl)c3)cc1)CC2 | inactive
COc1c(OC)c(OC)c2ccccc2c1CNCCCCCCNCc1c(OC)c(OC)c(OC)c2ccccc12 | inactive
Oc1ccccc1CN1CCC2(CCCN(Cc3ccccc3F)C2)C1 (stereo not given) | inactive
CC(C)C(=O)NC(Nc1ccc([N+](=O)[O-])cc1)C(Cl)(Cl)Cl (stereo not given) | inactive
Fc1ccc2nc(-c3ccc(-c4cccc(CN5CCN(c6ccncc6)CC5)c4)cc3)[nH]c2c1 | inactive
O=C(NC1CCCCN(Cc2ccc3c(c2)OCCO3)C1)c1cc(-c2ccccc2F)cs1 (stereo not given) | inactive
CN(C)c1cc(NC(=O)Nc2ccccc2)c2ccccc2n1 | inactive
CCc1c(CCNCCCCCCNCCc2ccc(OC)c(OC)c2C)ccc(OC)c1OC | inactive
CC(C)c1ccc(NC(=O)Nc2ccc(CCNCCCc3ccccc3)cc2)cc1 | inactive
CCOc1ccc(NC(=O)c2cccc(CN3CCCN(Cc4cccc(O)c4)CC3)c2)cc1 | inactive
CN(C)CCCOc1ccc(CN2CC[C@H](NC(=O)c3ccc(Cl)c(Cl)c3)C2)cc1Cl | inactive
